From PubChem BioAssay
POLH inh – DNA polymerase eta (human) inhibition; Q9Y253; recombinant Pol eta, fluorescent DNA replication assay; Potency, µM (doses to about 114 µM), for the others: at the top dose activity change, negative = inhibition, hits mostly inhibitors; 390,000 tested, 1.2% active; AID 588591; note: % is set by controls: 0 for no effect and ±100 for the full control effect
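Fluorescent replication assay: 50 nM final substrate added after a 15 min room-temperature compound preincubation with 10 nM enzyme. Signal taken at 0 min and again at 10 min.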
Pol iota inh – blocks human DNA polymerase iota activity. Q9UNA4. Pol iota fluorescent replication assay, 10 min. Potency, µM (top dose mostly 115 µM), without a hit: at the highest dose activity, negative = inhibition, most hits filed as inhibitors. 390,000 tested, 1% active. AID 588590
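Fluorescent replication assay read twice, at 0 min and 10 min after adding 50 nM (final) substrate. Enzyme (10 nM) and compounds were first incubated 15 min at room temperature; enzyme-free buffer wells were negative controls.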
FEN1 inhibitor – inhibitors of human flap endonuclease 1; AID 588795; P39748; 390,000 tested, 0.35% active; Potency, µM (series often up to 114 µM), for inactives: at the top dose activity change, negative = inhibition, usual class: inhibitors; Recombinant FEN1 flap cleavage, fluorescence, 15 min; note: % is set by controls: 0 for no effect and ±100 for the full control effect; nearly all actives have a fitted effect of over 65% in size
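In this screen, 50 nM flap DNA substrate was added to 10 nM FEN1 pretreated with compound for 15 min at room temperature; cleavage was followed with reads at 0 and 15 min, and Hill fitting gave concentration–response parameters.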
WRN inhibitor – inhibitors of human WRN helicase; 360,000 tested, 0.46% active; WRN helicase unwinding, fluorescent forked duplex, kinetic; Potency, µM (titrated, usually from 114 µM), for the others: at the top dose activity change, negative = inhibition, most hits filed as inhibitors; note: % is set by controls: 0 for no effect and ±100 for the full control effect; nearly all actives have a fitted effect of over 55% in size
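Primary qHTS, 1536-well format. 20 nM WRN + compound, 15 min RT; start with 100 nM forked fluorophore/quencher duplex, 2 mM ATP (final); kinetic read ex 525/em 598 nm.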
POLK inh – inhibitors of human DNA polymerase kappa; Q9UBT6; purified Pol kappa, fluorescent DNA synthesis assay, 10 min; Potency, µM (series often up to 107 µM), without a hit: at the highest dose activity, negative = inhibition, hits mostly inhibitors; 400,000 tested, 0.53% active; AID 588579; note: % is set by controls: 0 for no effect and ±100 for the full control effect
Target sequence (Q9UBT6 whole entry, looked up): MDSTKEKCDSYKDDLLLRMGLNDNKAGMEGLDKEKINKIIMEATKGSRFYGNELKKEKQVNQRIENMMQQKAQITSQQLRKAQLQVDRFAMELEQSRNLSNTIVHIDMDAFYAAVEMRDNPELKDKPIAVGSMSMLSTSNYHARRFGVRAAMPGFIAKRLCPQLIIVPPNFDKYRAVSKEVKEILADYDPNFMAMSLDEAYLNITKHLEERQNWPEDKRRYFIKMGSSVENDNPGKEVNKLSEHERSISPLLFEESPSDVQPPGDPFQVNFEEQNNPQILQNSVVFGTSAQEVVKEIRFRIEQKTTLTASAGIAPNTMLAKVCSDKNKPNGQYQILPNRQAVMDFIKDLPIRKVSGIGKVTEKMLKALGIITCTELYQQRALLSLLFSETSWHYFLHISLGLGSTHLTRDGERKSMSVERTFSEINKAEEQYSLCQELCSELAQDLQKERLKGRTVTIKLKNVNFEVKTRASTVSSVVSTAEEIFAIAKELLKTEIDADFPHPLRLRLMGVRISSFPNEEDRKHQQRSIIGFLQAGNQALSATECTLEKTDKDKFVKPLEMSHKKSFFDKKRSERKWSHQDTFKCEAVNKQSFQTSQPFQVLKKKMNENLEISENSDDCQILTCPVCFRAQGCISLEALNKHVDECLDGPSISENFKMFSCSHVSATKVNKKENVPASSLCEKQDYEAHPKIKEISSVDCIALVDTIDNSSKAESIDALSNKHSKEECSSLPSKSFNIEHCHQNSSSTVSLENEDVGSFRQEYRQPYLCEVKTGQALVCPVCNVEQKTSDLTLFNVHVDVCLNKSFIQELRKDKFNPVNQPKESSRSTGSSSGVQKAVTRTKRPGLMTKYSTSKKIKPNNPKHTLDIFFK
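10 nM Pol kappa was preincubated with compounds for 15 min at room temperature. Reaction started with 50 nM (final) substrate. Fluorescence read kinetically at 0 and 10 min.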
POLB inh – blocks human DNA polymerase beta activity. P06746. 340,000 tested, 1.3% active. AID 485314. Potency, µM (top dose mostly 114 µM), without a hit: at the highest dose activity change, negative = inhibition, most hits filed as inhibitors. Pol beta primer extension/strand displacement, fluorescence kinetic; note: % is set by controls: 0 for no effect and ±100 for the full control effect
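Values derive from four-parameter Hill fits of normalized kinetic data: reads at 0 and 10 min following addition of 50 nM substrate to 10 nM Pol beta preincubated 15 min with compound.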
Starred values were filed as active, the others as inactive; ? = inconclusive; / = no result shown; [ ] = another dose, or the depositor's remark. Hits are enriched below; roughly 2.4% of the tested compounds scored in any of these assays. Calls come from the whole dose curve; as a rule, active = well fitted curve in the direction sought with a large enough effect; inconclusive = small, poorly fitted or top-dose-only effect, or another doubt; inactive = no such curve, though single readings can be large; an effect the other way counts as inactive or inconclusive. Potency is the fitted concentration of half-maximal effect.

SMILES | POLH inh | Pol iota inh | FEN1 inhibitor | WRN inhibitor | POLK inh | POLB inh
CC[C@@H](C(=O)[C@@H](C)[C@@H](O)[C@H](C)CCc1ccc(C)c(O)c1C(=O)O)[C@H]1O[C@](CC)([C@H]2CC[C@](O)(CC)[C@H](C)O2)C[C@@H]1C | -27.1% | ? | -16.7% | -25.3% | -16.9% | 22.4µM*
Cc1ccc(NC(=S)NC(=O)c2sc3ccccc3c2Cl)c(C(=O)O)c1 | / | / | / | / | / | 20µM*
C=CCn1c2ccccc2c(=O)c2cc(C#Cc3ccsc3)ccc21 | / | / | / | / | / | 5.01µM*
CCOc1cc(/C=N/NC(=O)c2nnn(-c3nonc3N)c2C)ccc1OCc1ccc(F)cc1 | -4.9% | 27.8% | 16.4% | 1.0% | 0.2% | 1.1%
O=C(CSc1nc(-c2ccccc2)no1)N1CCN(c2ccccc2F)CC1 | -11.9% | 89.1µM* | -2.6% | / | -9.5% | 1.3%
Cc1c2ccccc2cc[n+]1C | / | 30.1% | 14.3% | / | -1.9% | /
CCOC(=O)c1c(NC(=O)/C=C/C(=O)O)sc(C)c1-c1ccc(Cl)cc1 | 79.4µM* | ? | 13.6% | -3.8%[11.6 µM] | 2.2% | -17.8%
O=C(Cn1ncc2c3ccccc3n(Cc3cccc(Cl)c3)c2c1=O)NCCCc1ccccc1 | -23.6% | ? | -7.2% | / | ? | 28.2µM*
FC(F)(F)c1nnc2ccc(NCn3nnc4ccccc43)nn12 | 89.1µM* | -0.1% | -5.4% | -10.2%[57.1 µM] | 4.2% | -15.1%
CS(=O)(=O)c1ccc2nc(NC(=O)Nc3cccc(Cl)c3)sc2c1 | -9.2% | ? | 5.4% | -24.9% | -4.2% | 50.1µM*
CC[C@@H](C)CN1C(=O)N[C@@H](CCc2ccccc2)C(C(C)=O)=C1C | -9.8% | 20.9% | 3.1% | 0.4% | -20.8% | -0.2%
COc1ccc(/C=C/c2ccc3ccccc3[n+]2C)c(OC)c1OC | / | ? | -26.9% | / | -39.5% | /
Cn1ncc(S(=O)(=O)Cc2ccccc2)c(Br)c1=O | / | / | / | / | -10.1%[60.1 µM] | /
Cc1c(C(=O)NC(C)c2ccccc2)sc2ncnc(N(C)C3CCCCC3)c12 (centres undefined) | -11.7% | 7.6% | 0.3% | / | -3.7%[60.1 µM] | 1.1%
O=C(N/N=C/c1ccc(O)c(O)c1)c1ccc(CSc2cccc3cccnc23)cc1 | 3.55µM* | ? | ? | ? | ? | 3.16µM*
O=C(/C=C/c1ccc(O)c(O)c1)c1ccc(O)cc1O | / | / | / | / | 21.2µM* | /
Cc1ccc(C)c(-c2nc3ccc(N)cc3[nH]2)c1 | -9.3% | 12.3% | -5.8% | -3.7% | -11.8% | 0.2%
CS(=O)(=O)Nc1cccc(-c2ccc3ncnc(N4CCOCC4)c3c2)c1 | / | / | / | / | 4.4%[60.1 µM] | /
O=C(/C=C/c1ccc(O)c(O)c1)c1ccc(O[C@@H]2O[C@H](CO)[C@@H](O)[C@H](O)[C@H]2O)c(O)c1O | / | / | / | / | 0.189µM* | /
Cc1ccc(SCc2cc(=O)c3c(=O)n(-c4ccccc4)[nH]c3[nH]2)cc1 | -2.6% | 22.4µM* | -9.1% | ? | ? | 35.5µM*
O=C(N/N=C/c1cccnc1)c1cc(-c2ccccc2OCc2ccccc2)n[nH]1 | 2.5% | 51.3% | -2.7% | -28.6% | -31.0% | 79.4µM*
Cc1ccc2[nH]c(-c3ccccc3)cc(=O)c2c1 | -13.0% | 18.4% | -11.6% | 10.2% | -0.3% | 24.7%
O=C1OC(c2ccc(Cl)cc2)=N/C1=C\C=C\c1ccco1 | 18.4% | ? | -8.2% | -13.4% | ? | 28.2µM*
CCN(CC)c1ccc(/C=C/c2sc3ccccc3[n+]2CCCCI)cc1 | / | 50.1µM* | ? | / | ? | /
Cc1ccc(/C=C2/NC(=O)N(c3ccccc3)C2=O)o1 | -9.4% | 4.1% | -2.1% | 5.7% | -5.7% | 15.2%
SMILES | POLH inh | Pol iota inh | FEN1 inhibitor | WRN inhibitor | POLK inh | POLB inh
COc1ccc(/C=C2\SC(=S)N(NC(=O)c3ccncc3)C2=O)cc1OC | / | / | / | / | / | 29.2%
CCOC(=O)CNC(=O)Nc1nnc(-c2ccc(OCC)cc2)o1 | 7.0% | 28.5% | -0.5% | -0.9% | -5.2% | 79.4µM*
Cc1cc(C)cc(OCc2cc(=O)n3c4c(sc3n2)CCCC4)c1 | -11.1% | 47.5% | -0.4% | / | 0.2% | 0.5%
Cc1nc2c(c(C)c1CCC(=O)NCc1ccccc1)c(=O)n(C)c(=O)n2C | -15.2% | 16.5% | -0.9% | / | -4.8% | 20.9%
CC(=O)Nc1ccc(C(=O)CSc2nnc(-c3ccccc3)n2-c2ccccc2)cc1 | -9.0% | ? | 15.1% | / | 4.8% | 10µM*
O=C(O)C1Cc2ccccc2CN1S(=O)(=O)c1ccc(Cl)cc1 (centres undefined) | ? | 26.6% | 3.1% | -8.7% | -24.5% | ?
CCCN(CC(=O)Nc1ccccc1C)C(=O)Cc1coc2cc(C)ccc12 | ? | ? | 0.6% | -28.9% | -14.6% | 39.8µM*
Cc1ccc(/C=C/C(=O)N2CCN(Cc3ccccc3)CC2)o1 | -20.6% | 14.0% | 6.1% | 7.1% | -11.2% | 0.7%
COc1ccc(C(=O)OCc2cc(=O)oc3cc(C)ccc23)cc1S(=O)(=O)N1CCOCC1 | 2.2% | / | / | 0.1% | / | /
COc1cc(C=C2C(=O)c3ccccc3C2=O)ccc1O | -4.5% | ? | -4.9% | -7.1% | -18.6% | -2.7%
O=C(COc1ccccc1F)Nc1ccc(-c2nc3ccccc3s2)cc1 | -20.7% | 13.9% | 6.0% | / | -13.0% | 44.7µM*
CCCc1cc2c(-c3ccccc3)cc(=O)oc2cc1OCc1ccc(C(=O)O)o1 | 79.4µM* | -10.8% | -17.9% | -2.2%[11.6 µM] | -12.3% | ?
COc1cc(CCNc2ccc3nnc(-c4ccccc4)n3n2)cc(OC)c1OC | 1.6% | 7.3% | -0.1% | 3.9% | -18.8% | ?
Cc1cc(C)c(NC(=O)CSc2ncc(S(=O)(=O)c3ccc(C(C)(C)C)cc3)c(=O)[nH]2)c(C)c1 | -9.3% | -2.7% | 10.6% | / | 2.8% | 0.1%
CCCC1Cc2nc(Cl)c(C#N)cc2CO1 (centres undefined) | ? | ? | 2.7% | -12.5% | -29.7% | 44.7µM*
O=C(O)c1ccccc1N/C=C\[N+](=O)[O-] | ? | ? | 6.6% | -7.2% | -18.8% | 25.1µM*
Cc1cccc(NC(c2nnc(-c3ccccc3)o2)c2ccc(F)cc2Cl)c1C (centres undefined) | -8.7% | -21.5% | -17.8% | / | -7.0% | -11.4%
CC1=C(C(=O)O)N2C(=O)C(NC(=O)c3ccn(C)n3)C2SC1 (centres undefined) | -16.6% | -2.2% | -0.8% | -6.1% | -14.3% | ?
Nc1ccc(C(=O)OCCc2ccccc2)cc1 | -1.1% | 1.5% | -14.3% | 0.3% | -4.7% | /
COc1ccccc1CNC(=O)c1ccccc1C(=O)NC(CC(C)C)C(=O)NCc1ccccc1OC (centres undefined) | -34.1% | 70.8µM* | -4.8% | 1.6% | -11.8% | 4.5%
